High-throughput results from PubChem BioAssay.
The full list was thinned out, with hits kept by preference.
Shiga toxin inh: inhibitors of Shiga toxin in Vero cells | actives 9.2% (n = 290,000) | AID 2315 | Vero cells, Shiga toxin protein synthesis inhibition reporter | inhibition, % at 38.7 µM; in the data active = inhibition mostly above about 28%, no sharp cut-off; inactive = mostly below about 43%
Sm TGR block: blocks Schistosoma mansoni thioredoxin glutathione reductase; purified TGR, DTNB reduction, TNB absorbance 405 nm; AID 485364; Potency, µM (series often up to 114 µM), actives largely listed as inhibitors; Q962Y6; actives 3% (n = 360,000); also: nearly all actives have a fitted effect of over 60% in size
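TGR 20 nM + NADPH 100 uM (dispensed conc.), cpd preinc 15 min RT; start with NADPH (500 uM addition) then DTNB (15 mM addition). Kinetic TNB absorbance, 405 nm filter. Four-parameter Hill fit across titration.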
Cycloheximide cs: counter-screen for Shiga toxin inhibitors: cycloheximide protein synthesis inhibition; cell reporter, cycloheximide protein synthesis inhibition counterscreen; max response, %; actives 12% (n = 300,000); in the data active = max response mostly above about 13%, no sharp cut-off; inactive = mostly below about 14%; also: read at 38.3 µM for the half of the compounds with a filed dose
Giardia FBPA inh: blocks Giardia fructose-bisphosphate aldolase activity; purified Giardia FBPA; actives 0.71% (n = 290,000); Potency, µM (top dose mostly 59.6 µM), hits mostly inhibitors; also: nearly all actives have a fitted effect of over 55% in size
Target sequence (A8B2U2 whole entry, looked up): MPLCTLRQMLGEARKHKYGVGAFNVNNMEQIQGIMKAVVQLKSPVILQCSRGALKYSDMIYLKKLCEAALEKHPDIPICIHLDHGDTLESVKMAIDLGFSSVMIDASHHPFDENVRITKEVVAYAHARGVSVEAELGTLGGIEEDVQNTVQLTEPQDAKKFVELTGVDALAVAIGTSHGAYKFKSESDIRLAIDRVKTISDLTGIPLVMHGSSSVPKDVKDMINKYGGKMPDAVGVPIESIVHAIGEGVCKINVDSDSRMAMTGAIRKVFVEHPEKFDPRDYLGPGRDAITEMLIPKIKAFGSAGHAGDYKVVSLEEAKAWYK
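40 nM FBPA preincubated 10 min at RT with compound (up to 57.5 uM final), then substrate plus GAPDH/TPI/NAD/arsenate coupling and diaphorase/resazurin added. Fluorescence read after 20 min at RT, 525/598 nm.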
LmPK inhibitor: inhibitors of Leishmania mexicana pyruvate kinase | Q27686 | Potency, µM (top dose mostly 57.5 µM), hits mostly inhibitors | actives 0.37% (n = 290,000) | purified LmPK, Kinase-Glo ATP luminescence, 1 h | AID 1721
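ATP generated from ADP (0.1 mM) and PEP (0.5 mM) by 0.1 nM LmPK over 1 h at room temperature (pH 7.2 imidazole buffer) was detected by coupled luciferase luminescence. Values were normalized to uninhibited and no-enzyme wells.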
Tb PYK inh: T. brucei pyruvate kinase inhibition; Q57TT1; TbPYK enzyme, Kinase-Glo Plus ATP luminescence, 45 min; Potency, µM (titrated, usually from 76.8 µM), actives largely listed as inhibitors; actives 0.12% (n = 410,000); also: nearly all actives have a fitted effect of over 50% in size
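Luminescence from Kinase-Glo Plus, added after a 45-minute room-temperature reaction, served as the end-point read-out. The enzyme and substrate were preincubated with compound before ADP (130 uM final) initiated turnover. Concentration-effect curves came from normalized qHTS data.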
Hits are given with their value; – = inactive; ? = inconclusive; · = no result given; + = active, no number; [ ] = remark or other dose. Unless noted, calls follow the shape of the dose curve; as a rule, active = well fitted curve in the direction sought with a large enough effect; inconclusive = small, poorly fitted or top-dose-only effect, or another doubt; inactive = no such curve, though single readings can be large; an effect the other way counts as inactive or inconclusive.

SMILES | Shiga toxin inh | Sm TGR block | Cycloheximide cs | Giardia FBPA inh | LmPK inhibitor | Tb PYK inh
CC(C)(C)c1ccc(Cn2cnc(-c3ccc([N+](=O)[O-])cc3)c2)cc1 | 54.3 | – | 40.3 | – | – | –
COc1cc(/C=N/Nc2ccc(Cl)c(C(=O)O)c2)ccc1OC(=O)c1ccc(F)cc1 | – | – | – | – | – | –
O=C(CCN1CCC(c2ccccc2)C1)c1ccc2c(c1)OCCO2 (stereo not drawn) | – | 0.1µM | 13 | – | – | –
Fc1ccc(N2CCN(C(=S)NCc3ccco3)CC2)cc1 | – | – | – | – | – | –
Cc1ccc(NS(=O)(=O)c2ccc(-c3ccc(=O)[nH]n3)o2)cc1N(C)C | 60.1 | – | 44.4 | · | – | –
C=C1CCN(C(C(=O)NCc2ccc(Cl)c(Cl)c2)C(C)C)S(=O)(=O)c2ccccc21 (stereo not drawn) | – | · | – | – | · | ·
Cc1ccc2cc3cc(C(=O)N4CC(C)CC(C)C4)oc3nc2c1 (stereo not drawn) | 41 | – | 27 | – | – | –
CC1CCC(NC(=O)CN2C(=O)c3cccnc3Oc3ccc(Cl)cc32)CC1 (stereo not drawn) | – | ? | 16 | · | – | –
CC(=O)c1ccc(-n2ccnc2)cc1 | – | – | – | – | – | –
O=C(O)c1ccccc1/C=N/NC(=O)c1cc(-c2ccco2)nc2ccccc12 | – | 3.16µM | – | ? | – | –
O=C(NCc1cc(C(F)(F)F)cc(C(F)(F)F)c1)C1CC(c2ccccc2[N+](=O)[O-])=NO1 (stereo not drawn) | – | – | – | – | – | –
C=CCSC1=N/C(=C\c2sccc2C)C(=O)S1 | – | – | – | – | – | –
COc1ccc(OC)c(NC(=O)c2ccc(-c3nc(CSc4ccccc4)c(C)o3)cc2)c1 | · | – | · | · | · | –
CCCCc1ccc(NC(=S)Nc2ccc(Nc3ccc(OC)cc3)cc2)cc1 | – | – | – | – | – | –
CC1=C(C(=O)NC2CCCc3c2cnn3-c2cc(F)cc(F)c2)OCCO1 (stereo not drawn) | – | – | – | · | – | –
COc1cccc(N=Cc2c(O)c3ccccc3oc2=O)c1 | – | – | 21 | – | – | –
CCOC(=O)c1noc2ncn(CC(=O)Nc3cccc(Cl)c3)c(=O)c12 | · | – | · | · | · | –
COc1ccc(Nc2ccccc2N)cc1 | 43.6 | – | – | – | – | –
c1ccc(-c2ccc(CNC3CC3)cc2)cc1 | – | – | 23.4 | – | – | –
Cc1oc(CC(C)C)cc1C(=O)Nc1cccc2ccccc12 | – | – | – | – | – | –
O=C(c1cc2c(ccc3ccccc32)o1)N1CCCCC1 | 90.1 | – | 51.9 | · | – | –
O=C(Cn1nnc2ccccc21)c1ccccc1 | – | – | 19.8 | – | – | –
CCc1ccc(C(=O)OCC(=O)NC2CCCC2)cc1 | – | – | 30 | – | – | –
CCCCCc1ccc(-c2ccc(OC)cc2)nc1 | – | ? | – | – | – | –
CC(C)C(=O)Nc1cccc(C(=O)Nc2nccs2)c1 | – | – | 15 | – | – | –
SMILES | Shiga toxin inh | Sm TGR block | Cycloheximide cs | Giardia FBPA inh | LmPK inhibitor | Tb PYK inh
O=C(O)CN1CCN(Cc2ccc(F)cc2Cl)C1=O | – | 8.9µM | – | ? | – | –
CC1CCCC(C)N1C(=O)C1CC(c2ccc(F)cc2)=NO1 (stereo not drawn) | 48 | – | 20 | – | – | –
COc1cccc(C#CC2=CC(=O)C[C@H](c3ccc(F)cc3)C2)c1 | · | · | · | · | · | –
COc1ccc(Nc2cc(Nc3ccccc3)ncn2)cc1 | 48.9 | – | 31.4 | – | – | –
O=C(O)c1cc(S(=O)(=O)N2CCN(C(c3ccccc3)c3ccccc3)CC2)ccc1Cl | – | – | – | – | – | –
COc1ccccc1CNc1ccnc(-c2cccnc2)n1 | · | · | · | – | · | ·
Cc1ccc2nc(NC(=O)CSc3[nH]c(=O)ncc3C)sc2c1 | – | – | 27 | · | · | –
COc1ccc(/C=C2\N=C(SC)N(c3ccccc3OC)C2=O)cc1 | – | – | 25 | – | – | –
O=C(CC(Nc1cccc(Cl)c1Cl)C(=O)O)c1ccccc1 (stereo not drawn) | 102.4 | · | 56.6 | – | – | –
Cc1ccc(NC(=O)Nc2ccc3c(c2)N(C)C(=O)CS3)nc1 | – | – | – | – | – | –
COc1ccc(-c2noc(CCC(=O)Nc3cccc(C)c3)n2)cc1 | 100 | – | 27 | – | – | –
O=C(CSc1ncn(-c2ccccc2)n1)Nc1nccs1 | – | – | – | – | – | ·
C/C(=N\NC(=O)c1ccc(Br)cc1)c1cccnc1 | – | – | 21.9 | – | – | –
O=[N+]([O-])c1cccc(-c2noc(-c3ccco3)n2)c1 | 63 | – | 28 | – | – | –
Cc1cccc(NC(=O)c2ccc3c(c2)C(=O)N(c2ccccc2C)C3=O)n1 | · | – | · | · | · | –
Cc1cc(CNC(=S)Nc2cccc(Cl)c2Cl)nn1C | – | 12.6µM | – | – | – | –
O=C(O)Cc1ccc(O)c(O)c1 | – | 0.891µM | – | – | – | –
COc1cc(Cl)c(C)cc1NC(=O)c1cnn(-c2ccc(C)cc2)c1-n1cccc1 | · | – | · | · | · | –
CC(=O)Nc1c(O)nc(SCC(=O)Nc2ccc(C(C)=O)cc2)[nH]c1=O | 134 | – | 47 | – | – | –
Cc1cccc(NC(=O)/C(C#N)=C/c2ccc(C)o2)c1 | · | – | · | · | · | –
Cc1ccc(NC(=O)Cn2nnc3ccccc3c2=O)cc1C | – | – | – | – | – | –
O=C(Nc1sc(-c2ccccc2)cc1C(=O)O)c1ccccc1 | 52 | – | 35 | – | – | –
O=C(Nc1ccc(Br)cc1)c1cccc(N2C(=O)CCC2=O)c1 | 65.0 | – | 54.5 | · | – | –
COc1ccccc1N=NC1=C(O)CC(C)(C)CC1=O | + | – | 22.8 | – | – | –
COc1ccc(-n2ncc3c(NCC4CCCO4)ncnc32)cc1 (stereo not drawn) | 95 | – | 68 | – | – | –
SMILES | Shiga toxin inh | Sm TGR block | Cycloheximide cs | Giardia FBPA inh | LmPK inhibitor | Tb PYK inh
CC(=NNC(=O)CCC(=O)Nc1ccccc1Cl)c1ccco1 | · | · | · | · | · | –
CCCCOC(=O)/C=C/c1ccc(OC(=O)OC)c(OC(=O)OC)c1 | – | – | – | – | – | –
O=C(Cc1cccs1)Nc1ccc(F)c(F)c1 | – | – | – | – | – | –
CC(=O)N(Cc1ccco1)c1nc(C(=O)Nc2ccc(Cl)cc2)c(C)s1 | 95 | ? | 46 | – | – | –
O=C(Nc1cccc(-c2nc3ccccc3s2)c1)c1cc(=O)c2ccccc2o1 | 30.5 | – | – | – | – | –
COc1cccc(-c2csc(N3CCN(C(=O)Nc4ccccc4Cl)CC3)n2)c1 | – | – | 9.5 | – | – | –
Clc1cccc(CSc2nc3ccncc3[nH]2)c1 | – | – | – | – | – | –
CC1=NN(c2ccccc2)C(=O)/C1=C\c1cn(C)c2ccccc12 | – | – | – | – | – | –
O=C(CCSCCC(=O)NN=Cc1cccc(Cl)c1)NN=Cc1cccc(Cl)c1 | · | · | · | · | · | –
NC(=O)C1=C[C@@H](C2CCCCC2)C[C@@H](OCc2ccc(CO)cc2)O1 | · | · | · | · | · | –
O=C(NCCc1ccc(Cl)cc1)c1cccnc1 | – | – | – | – | – | –
Cc1noc2ncnc(N3CCCC(C(=O)Nc4cccc(C(F)(F)F)c4)C3)c12 (stereo not drawn) | · | – | · | · | · | –
